The list is not random: actives were taken first. Their share in the collection is about 8.8%.
HPGD inh = blocks human HPGD enzyme activity; P15428; Potency, µM, without a hit: at the top dose activity change, negative = inhibition, hits mostly inhibitors; purified HPGD, NADH fluorescence kinetic, PGE2 substrate; 150,000 compounds, 4.3% hits; further: on the % scale 0 is the no-effect control and ±100 the full control effect
Target sequence (P15428 whole entry, looked up): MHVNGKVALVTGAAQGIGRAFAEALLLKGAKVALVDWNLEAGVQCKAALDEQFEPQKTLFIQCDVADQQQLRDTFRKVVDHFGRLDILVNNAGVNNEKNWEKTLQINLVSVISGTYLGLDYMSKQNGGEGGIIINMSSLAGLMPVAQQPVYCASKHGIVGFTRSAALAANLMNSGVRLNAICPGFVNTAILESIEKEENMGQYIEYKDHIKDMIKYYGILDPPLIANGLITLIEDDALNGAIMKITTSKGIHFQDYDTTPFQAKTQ
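NADH formation kinetics: reaction with 30 uM PGE2 and 1 mM NAD+ (final), 20 nM enzyme, Tris-HCl pH 8 with Tween 20, after 15 min compound preincubation at room temperature. Fluorescence change, last versus first of five reads.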
ALDH1A1 block = inhibitors of human aldehyde dehydrogenase 1A1. 220,000 compounds, 7.3% hits. Purified ALDH1A1, NADH fluorescence, propionaldehyde substrate. Potency, µM (highest dose often 75.3 µM), for the others: top-dose activity, negative = inhibition, actives largely listed as inhibitors;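 further: plate controls were no enzyme wells and a reference inhibitor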
Target sequence (P00352 whole entry, looked up): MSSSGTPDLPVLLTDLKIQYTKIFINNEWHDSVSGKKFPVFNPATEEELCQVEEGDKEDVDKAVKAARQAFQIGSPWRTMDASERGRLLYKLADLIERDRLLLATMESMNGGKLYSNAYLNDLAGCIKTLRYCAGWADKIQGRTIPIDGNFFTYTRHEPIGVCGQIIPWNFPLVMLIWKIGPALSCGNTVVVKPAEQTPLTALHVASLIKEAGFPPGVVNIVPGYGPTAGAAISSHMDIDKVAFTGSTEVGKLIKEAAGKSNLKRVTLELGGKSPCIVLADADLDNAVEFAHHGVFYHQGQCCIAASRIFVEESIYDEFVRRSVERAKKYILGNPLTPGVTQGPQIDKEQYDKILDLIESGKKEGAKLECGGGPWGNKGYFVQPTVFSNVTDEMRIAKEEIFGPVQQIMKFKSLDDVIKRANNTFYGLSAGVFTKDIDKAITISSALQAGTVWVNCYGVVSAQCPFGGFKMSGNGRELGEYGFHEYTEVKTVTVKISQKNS
HTT aggregate = reduces HttQ103-GFP aggregates in PC12 cells | PC12 HttQ103-GFP aggregates, Acumen cytometry, 40 h | Potency, µM (series often up to 46.1 µM), for the others: top-dose activity change, negative = inhibition, hits mostly inhibitors | 220,000 compounds, 1.1% hits; active means well fitted curve in the direction sought with a large enough effect; inconclusive means small, poorly fitted or top-dose-only effect, or another doubt; inactive means no such curve, though single readings can be large; an effect the other way counts as inactive or inconclusive; further: on the % scale 0 is the no-effect control and ±100 the full control effect; nearly all actives have a fitted effect of over 60% in size
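Inducible Q103 Huntingtin exon 1–GFP PC12 line, 1500 cells/well in phenol red free DMEM with 5% equine and 5% calf serum. Tebufenozide 100 nM induced expression; compounds titrated; aggregates quantified by cytometry.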
HTT cytoprotect = cytoprotection in Huntington HTT-Q103 PC12 cell model; PC12 HTT-Q103 induced, cytoprotection, ATP luminescence, 40 h; Potency, µM (titrated, usually from 56.4 µM), for the others: cytoprotection (ATP increase), most hits filed as activators; 230,000 compounds, 0.14% hits; active means well fitted curve in the direction sought with a large enough effect; inconclusive means small, poorly fitted or top-dose-only effect, or another doubt; inactive means no such curve, though single readings can be large; an effect the other way counts as inactive or inconclusive; further: % of control where 0% means no effect; nearly all actives have a fitted effect of over 45% in size
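ATP quantification (ATPlite) reports survival of PC12 cells in which tebufenozide, 100 nM final, switches on Htt exon 1 with 103 glutamines linked to GFP; compounds are titrated.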
Lamin A splicing = changes lamin A minigene splicing in HeLa cells; 200,000 compounds, 0.01% hits; Potency, µM (doses to about 46.1 µM), inactives show at the highest dose ratio change, negative = inhibition, actives largely listed as inhibitors; HeLa LMNA splicing GFP/RFP minigene ratio, 48 h; active means well fitted inhibition curve with a large enough effect in the signal ratio, with a control signal flat, not every such curve was filed as active; inconclusive means small, poorly fitted or top-dose-only effect, or effect the other way, or a change in a side signal; the % refers to the signal ratio; further: on the % scale 0 is the no-effect control and ±100 the full control effect
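S3 HeLa cells stably expressing lamin A-EGFP splicing minigene plus DsRed2, 600 cells/well, 48 h compound exposure at 37C. Laser-scanning cytometry; analysed as GFP (500-530 nm)/RFP (575-640 nm) total intensity ratio; 0.5% DMSO vehicle.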
Active calls of the source: *; ? = inconclusive; . = no result given; ! = not confirmed by another sample; [ ] = dose if it differs, or a comment. Unless noted, the call rests on the fitted dose curve; in most records, active means well fitted inhibition curve with a large enough effect (not every such curve was filed as active); inconclusive means small, poorly fitted or top-dose-only effect, or another doubt; inactive means no such curve, though single readings can be large or run the other way. Potency means the concentration at half of the fitted maximal effect.

SMILES	HPGD inh	ALDH1A1 block	HTT aggregate	HTT cytoprotect	Lamin A splicing
Cc1ccc(S(=O)(=O)n2nc(-c3cccnc3)nc2N)cc1	-9%	7%	21%	15%	6%
CCCCCC(=O)Nc1nc(C)c(-c2csc(Nc3ccccc3OC)n2)s1	?	?	-11%	-59%	-2%
CC(C)(C)SCCNS(=O)(=O)c1ccc(C#N)cc1	.	.	-12%[9.22 µM]	0%[10 µM]	.
Cc1ccc(NC(=O)Cn2cc(S(=O)(=O)N3CCCC3)c(S(=O)(=O)N3CCCC3)c2)cc1F	.	.	.	.	-11%[46 µM]
O=C(c1ccc2c(c1)OCO2)N1CCCc2ccccc21	.	?	-16%	3%[10 µM]	?
O=C(O)Cc1ccc(C(=O)c2ccccc2F)s1	16µM*	5µM*	-4%	1%	6%
Cc1ccc(C(=O)NCCNS(C)(=O)=O)cc1	.	-4%	0%	0%	.
O=C1CCCCCN1CSc1nc2ccccc2s1	-24%	13µM*	-9%	12%	6%
O=C(Nc1ccc(Nc2ccccc2)cc1)C(Cl)(Cl)Cl	32µM*	?	?	.	?
O=C(CSC1=NCCS1)NC1CCCC1	25µM*	7%	0%	-10%	0%[0.0737 µM]
COc1cc(OC)cc(C(=O)NCC(=O)OCC(=O)/C=C2/N(C)c3ccccc3C2(C)C)c1	.	?	-25%	-37%	.
Cc1cccc(NC(=O)c2sc(-n3nc(C)c(CCC(C)C)c3C)nc2C)c1C	.	.	.	.	11%[46 µM]
O=C(CSc1nnc(SCc2cccc3ccccc23)s1)N/N=C/c1c[nH]c2ccccc12	-9%	14µM*	-1%	12%[10 µM]	?
Clc1ccc(N/N=C/c2cccnc2)cc1	-12%	25µM*	12%	-21%[10 µM]	?
C=CCN=c1scc(C)n1/N=C/c1ccc(O)c(O)c1	.	22µM*	?	-8%[10 µM]	-9%[46 µM]
CCOC(=O)c1cccc(NC(=O)NC2COc3ccccc3C2)c1 (stereo unspecified)	.	.	.	.	3%[46 µM]
NC(=O)CCCCC(N)=O	-17%	-7%	.	-9%	.
CCCCn1c(CCC(=O)O)nc2cc(S(=O)(=O)N(C)C)ccc21	.	2%	31%	.	.
O=C(COC(=O)C(O)c1ccccc1)NC12CC3CC(CC(C3)C1)C2 (stereo unspecified)	-9%	32µM*	4%	3%[10 µM]	4%
CCn1nc(C)c(CCN(C)C(=O)Nc2cccc(Cl)c2C)c1C	.	.	.	.	4%[46 µM]
COc1ccccc1CNC(=O)CN(Cc1ccc(Cl)cc1)S(C)(=O)=O	.	15%	3%[9.22 µM]	24%[10 µM]	14%[46 µM]
CC(C)(C)C(=O)OCc1cc(=O)n2nc(C3CCCCC3)sc2n1	.	.	.	.	-7%[46 µM]
CCn1c(/C=C2\C(=O)N(C)c3ccccc32)nc2ccccc2c1=O	2%	?	16%	-32%	?
O=C1CCCC2=C1Sc1ccc(Cl)cc1N2	.	.	-29%[9.22 µM]	-17%[10 µM]	.
CCN(CC)S(=O)(=O)c1ccc2oc(C(=O)N3CCCCCC3)c(C)c2c1	7.1µM*	13µM*	?	-14%	?
SMILES	HPGD inh	ALDH1A1 block	HTT aggregate	HTT cytoprotect	Lamin A splicing
CCC(Sc1nc2ncccc2[nH]1)C(=O)Nc1ccccc1F (stereo unspecified)	.	.	.	.	2%[46 µM]
COc1ccc(C(=O)c2cc3c(cc2[N+](=O)[O-])OCCO3)cc1	.	?	-23%	-10%	.
CCc1ccccc1-n1cnc2cc(C(=O)NC3CCCCCC3)ccc21	.	.	.	.	-8%[46 µM]
CC(=O)N1CCN(c2ccc(NC(=S)NC(=O)COc3ccc(C(C)(C)C)cc3)cc2)CC1	-10%	19µM*	2%	17%[10 µM]	?
COc1ccc(CNC(=O)c2ccc3c(=O)n(CCCN4CCCC4=O)c(=S)[nH]c3c2)cc1	.	28µM*	-11%	-25%	-9%[46 µM]
C/C(=N\NC(N)=S)C1(C)CCCCC1	3%	?	4%	.	-6%
S=c1[nH]nc(C2CCCCC2)n1/N=C/c1ccco1	?	?	5%	3%[0.074 µM]	16%
COc1cccc(N2CCN(c3ncnc4onc(-c5ccc(Cl)cc5)c34)CC2)c1	.	.	.	.	13%[46 µM]
CCc1cc[n+](C2=C([O-])c3ccccc3C(=O)/C2=N\S(=O)(=O)c2cccs2)cc1	-10%	?	?	.	?
O=C(COC(=O)[C@@H]1CC(O)CN1S(=O)(=O)c1ccccc1[N+](=O)[O-])Nc1ccc2ccccc2c1 (stereo partly specified)	-9%	-1%	12%	-6%[0.074 µM]	-3%
c1ccc(-c2nn3c(Cn4nnc5ccccc54)nnc3s2)nc1	7.1µM*	3.2µM*	8%	-14%	10%
Cn1c(-c2ccc(F)cc2)cnc1NCc1cccc(F)c1	16µM*	6.3µM*	20%	-5%	-1%
CSc1cccc(NS(=O)(=O)c2ccccc2)c1	25µM*	-2%	9%	1%[1.9 µM]	-12%
CCOC(=O)c1ccc(NC(=O)N2CCN(Cc3ccccc3)CC2)cc1	.	-12%	17%[9.22 µM]	-9%[10 µM]	.
CCOC(=O)CC(=O)CSc1nc(C)cc(-c2cccnc2)c1C#N	-6%	-15%	-20%	-3%	5%
CN/N=C(\Cc1nc2ccccc2[nH]1)c1ccc([N+](=O)[O-])cc1	.	20µM*	18%	-42%	.
COC(=O)NC(/C(C(=O)OC)=C(\C)NCc1ccccc1)c1ccc2ccccc2c1 (stereo unspecified)	.	3.5µM*	.	-2%[10 µM]	.
COC(=O)C1=C(O)/C(=C\c2cc(C)n(-c3ccccc3F)c2C)N=C1C	.	11µM*	-20%	?	.
COc1ccc(C(=O)NCC(=O)NCC(=O)OCC(=O)c2cccs2)cc1	-12%	16µM*	5%	.	4%
Cc1cc(/C=C\c2ccc3cc(N(C)C)ccc3[n+]2C)c(C)n1-c1ccccc1	-4%	-13%[20.9 µM]	3.2µM*	-93%[17.1 µM]	?
O=C(NCc1ccccc1)c1ccc2c(=O)n(CCCN3CCCC3=O)c(=S)[nH]c2c1	-11%	4.5µM*	0%	7%	11%
COc1ccc2cc3c(N)nn(C(=O)Cc4ccccc4OC)c3nc2c1	-1%	?	4.5µM*	23%	13%
Cc1cccc(C)c1OCc1nc2ccccc2c(=O)n1/N=C/c1ccc(OCC(=O)O)cc1	-21%	14µM*	-15%	.	11%
COC(=O)N1CC=CC1(C)C(=O)NCC1CC1 (stereo unspecified)	-10%	-3%	.	13µM*	.
COc1cc(C(=S)N2CCCCC2)ccc1OCC(=O)N1CCCC1	-6%	22µM*	-16%	-27%	-2%
CCOC(=O)c1ccc(N/C=C/C(=O)c2ccc(OC)c(OC)c2)cc1	-29%	-2%	18%	-19%	-10%
CCOc1ccc(NC(=O)c2ccc(N)cc2)cc1	-14%	4%	-21%	-23%[10 µM]	-9%

Source: PubChem (National Center for Advancing Translational Sciences (NCATS))
